“And” between values parts separate entries of the source, which are not always exact repeats. Identical values can stand only once. Entries with a potency or affinity are not part of this list.
System: Escherichia coli
Details: Concentration 32 ug.mL-1; ASSAY_TEST Inhibition of Bacterial Growth; detection method Absorption (OD600); MEDIA CAMHB; plate type 384well; NBS; CORNING #3640; time 18 hr, 32 ug/mL

Structure (SMILES) | Inhibition
CC(C)(C)OC(=O)N1C(O)C(Cc2ccccc2)CN1S(=O)(=O)c1ccc([N+](=O)[O-])cc1 (configuration not stated) | 1.32% and -2.18% and -0.91%
CC1CN(S(=O)(=O)c2ccc([N+](=O)[O-])cc2)N(C(=O)OC(C)(C)C)C1=O (configuration not stated) | -2.77% and -4.85% and -5.54%
O=C1ON(C(=O)OCc2ccccc2)CC1Cc1ccccc1 (configuration not stated) | -4.21% and -4.06%
Cc1ccc(S(=O)(=O)N2CC(Cc3ccccc3)C(=O)N2S(=O)(=O)c2ccc(C)cc2)cc1 (configuration not stated) | -8.26% and -4.89%
CC1CN(C(=O)OCc2ccccc2)OC1=O (configuration not stated) | -4.89% and -2.17% and -2.01%
Cc1ccc(S(=O)(=O)N2CC(C)C(=O)N2S(=O)(=O)c2ccc(C)cc2)cc1 (configuration not stated) | -5.27% and -6.97%
CC(C)(C)OC(=O)N1C(=O)C(Cc2ccccc2)CN1S(=O)(=O)c1ccc([N+](=O)[O-])cc1 (configuration not stated) | -5.13% and -6.6% and -4.72%

Source: ChEMBL document CHEMBL4513145, “CO-ADD screening of Biotechnology Research Centre (C.R.B.t) (Algeria) compounds”
